The text below walks through data of PubChem BioAssay (Tox21).

Where “and” joins values, the source holds several entries; their conditions need not be identical. Equal values may be shown once. Inconclusive results are not listed. Entries that show only a call come without a potency. Calls of active or inactive are those of the source. The call rests on the fitted dose curve; in most records, active means well fitted curve in the direction sought with a large enough effect in the repeat runs; inconclusive means weak or mixed curves; inactive means no such curve, though single readings can be large; an effect the other way counts as inactive or inconclusive.
Potency means the concentration at half of the fitted maximal effect.

The first assay is described as follows: A CellTox Green Cytotoxicity Assay to monitor cytotoxicity in HEK293 cells - 16 hour (AID 1224888). Further: nearly all actives have a fitted effect of over 35% in size. To be noted: CellTox Green fluorescence; series mostly up to 76.8 µM. The method, boiled down:
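Fluorescence intensity, read at 0, 8, 16, 24, 32 and 40 h of compound treatment, reflected dye binding to DNA of dead HEK293 cells; compounds (23 nL, DMSO) were added 5 h after plating cells with reagent.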
As to `CCCCCCCCCCCCCCCCCCn1cc[n+](C)c1`, the Potency is 27.4 µM (active).
With `COC[C@H](C)N(C(=O)CCl)c1c(C)csc1C`, the Potency entry was “inactive”.
Consider `C[C@H]1CC[C@@H]2[C@@H](C)[C@H]3[C@H](C[C@H]4[C@@H]5CC=C6CC(O[C@@H]7O[C@H](CO)[C@H](O)[C@H](O[C@@H]8O[C@H](CO)[C@@H](O)[C@H](O)[C@H]8O)[C@H]7O[C@H]7O[C@@H](C)[C@H](O)[C@@H](O)[C@H]7O)CC[C@]6(C)[C@H]5CC[C@]34C)N2C1` (some centres undefined), for which the Potency is 7.14 µM (active).
On the same count and under the same terms, then `Cc1cc(C)cc(OP(=O)(Oc2cc(C)cc(C)c2)Oc2cc(C)cc(C)c2)c1`, with “inactive”.
As to `Cc1ccc(C(=O)Cl)cc1`, the Potency result was “inactive”.
Consider `COP(N)(=S)OC`, for which the Potency result was “inactive”.
With `NNC(=O)c1ccccc1`, the Potency entry is “inactive”.
For `CCN`, the Potency entry is “inactive”.
Regarding `N#Cc1ccccc1N`, the Potency result was “inactive”.
In the case of `CN(CCCC(O)c1cccnc1)N=O` (centres undefined), the Potency result is “inactive”.
The same measure, in the same setting: then `S=C=Nc1cccc2ccccc12`, with “inactive”.
For `O=C(CCCN1CCC2(CC1)C(=O)NCN2c1ccccc1)c1ccc(F)cc1`, the Potency entry is “inactive”.
On the same count and under the same terms, then `CC(C)(C)OO`, with “inactive”; and `C[C@]12CC[C@@H]3c4ccc(OC(=O)N(CCCl)CCCl)cc4CC[C@H]3[C@@H]1CC[C@@H]2O`, with “inactive”; and `ClCCN1CCOCC1`, with “inactive”.
The same measure, in the same setting: the figure for `[Hg+2].[I-].[I-]` is 43.6 µM (active).
On to `Cl/C=C\CCl`, for which the Potency entry is “inactive”.
As to `CC(O)C#N` (centres undefined), the Potency entry is “inactive”.
On to `c1ccc(OCC2CO2)cc1` (centres undefined), for which the Potency entry was “inactive”.
For the compound `ClC1=C(Cl)[C@]2(Cl)[C@@H]3[C@@H]4C[C@@H]([C@H]5O[C@@H]45)[C@@H]3[C@@]1(Cl)C2(Cl)Cl`, the Potency was 49 µM (active).
Regarding `CCOCCOC(C)=O`, the Potency entry is “inactive”.
As to `CCC[CH2][Sn]([CH2]CCC)([CH2]CCC)[O]C(=O)c1ccccc1`, the Potency was 4.36 µM (active).
For `CCCCCCCCCCBr`, the Potency result was “inactive”.
In the case of `Oc1ccc(I)cc1`, the Potency entry is “inactive”.
Same read-out and setting: then `O=c1[nH]c2ccccc2n1CCCN1CCC(n2c(=O)[nH]c3cc(Cl)ccc32)CC1`, with “inactive”; and `Cc1cc(Cl)ccc1O[C@H](C)C(=O)O`, with “inactive”; and `CCCCCCCCCCCCCN1CC(C)OC(C)C1` (centres undefined), with “inactive”.
For `O=c1ssc(Cl)c1Cl`, the Potency is 38.9 µM (active).
Regarding `C[C@@H](Oc1ccc(Cl)cc1Cl)C(=O)O`, the Potency entry is “inactive”.
As to `COP(=O)(CCC(=O)NCO)OC`, the Potency result was “inactive”.
On the same count and under the same terms, the entry for `C=COCCCl` is “inactive”; for `CNC(C)Cc1ccc2c(c1)OCO2` (centres undefined) it is “inactive”.
`CCCSP(=O)(OCC)SCCC`: the Potency entry was “inactive”.
Regarding `CCS(=O)(=O)c1cccnc1S(=O)(=O)NC(=O)Nc1nc(OC)cc(OC)n1`, the Potency entry was “inactive”.
On the same count and under the same terms, then `CCCCCCCCCCCCCCCC[N+](C)(C)C`, with 23.7 µM (active) and 49 µM (active) and 19 µM (active); and `O=c1[nH]c2ccccc2n1C1CCN(CCCC(c2ccc(F)cc2)c2ccc(F)cc2)CC1`, with “inactive”.
As for `CCOP(=S)(OCC)SCS(=O)(=O)C(C)(C)C`, the Potency result is “inactive”.
As for `CC(=O)Nc1ccc2c(c1)Cc1ccccc1-2`, the Potency result is “inactive”.

Another assay is described as follows: qHTS RealTime-Glo MT Cell Viability Assay in HepG2 cells - 0 hour (AID 1224889). Further: nearly all actives have a fitted effect of over 50% in size. The settings on record: RealTime-Glo luminescence; series mostly up to 76.8 µM. The method, boiled down:
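Luminescence read-out: viable HepG2 cells reduce a prosubstrate to a NanoLuc substrate, giving a signal proportional to live cell number. Reads taken at 0, 8, 16, 24, 32 and 40 h of compound exposure at 37 C.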
In the case of `CCCCCCCCCCCCCCCCCCn1cc[n+](C)c1`, the Potency entry is “inactive”.
On to `COC[C@H](C)N(C(=O)CCl)c1c(C)csc1C`, for which the Potency entry was “inactive”.
`C[C@H]1CC[C@@H]2[C@@H](C)[C@H]3[C@H](C[C@H]4[C@@H]5CC=C6CC(O[C@@H]7O[C@H](CO)[C@H](O)[C@H](O[C@@H]8O[C@H](CO)[C@@H](O)[C@H](O)[C@H]8O)[C@H]7O[C@H]7O[C@@H](C)[C@H](O)[C@@H](O)[C@H]7O)CC[C@]6(C)[C@H]5CC[C@]34C)N2C1` (some centres undefined): the Potency entry was “inactive”.
Turning to `Cc1cc(C)cc(OP(=O)(Oc2cc(C)cc(C)c2)Oc2cc(C)cc(C)c2)c1`, the Potency entry is “inactive”.
`Cc1ccc(C(=O)Cl)cc1`: the Potency entry is “inactive”.
Consider `COP(N)(=S)OC`, for which the Potency result is “inactive”.
Regarding `NNC(=O)c1ccccc1`, the Potency result is “inactive”.
On the same count and under the same terms, then `CCN`, with “inactive”; and `N#Cc1ccccc1N`, with “inactive”; and `CN(CCCC(O)c1cccnc1)N=O` (centres undefined), with “inactive”.
In the case of `S=C=Nc1cccc2ccccc12`, the Potency result was “inactive”.
`O=C(CCCN1CCC2(CC1)C(=O)NCN2c1ccccc1)c1ccc(F)cc1`: the Potency entry is “inactive”.
`CC(C)(C)OO`: the Potency result was “inactive”.
For the compound `C[C@]12CC[C@@H]3c4ccc(OC(=O)N(CCCl)CCCl)cc4CC[C@H]3[C@@H]1CC[C@@H]2O`, the Potency entry is “inactive”.
Regarding `ClCCN1CCOCC1`, the Potency result is “inactive”.
With `[Hg+2].[I-].[I-]`, the Potency was 24.5 µM (active).
Turning to `Cl/C=C\CCl`, the Potency entry is “inactive”.
With `CC(O)C#N` (centres undefined), the Potency result is “inactive”.
Regarding `c1ccc(OCC2CO2)cc1` (centres undefined), the Potency entry is “inactive”.
In the case of `ClC1=C(Cl)[C@]2(Cl)[C@@H]3[C@@H]4C[C@@H]([C@H]5O[C@@H]45)[C@@H]3[C@@]1(Cl)C2(Cl)Cl`, the Potency entry was “inactive”.
Consider `CCOCCOC(C)=O`, for which the Potency entry was “inactive”.
The same measure, in the same setting: the entry for `CCC[CH2][Sn]([CH2]CCC)([CH2]CCC)[O]C(=O)c1ccccc1` is “inactive”; for `CCCCCCCCCCBr` it is “inactive”; for `Oc1ccc(I)cc1` it is “inactive”.
As to `O=c1[nH]c2ccccc2n1CCCN1CCC(n2c(=O)[nH]c3cc(Cl)ccc32)CC1`, the Potency entry is “inactive”.
Take `Cc1cc(Cl)ccc1O[C@H](C)C(=O)O`: the Potency result was “inactive”.
Consider `CCCCCCCCCCCCCN1CC(C)OC(C)C1` (centres undefined), for which the Potency result was “inactive”.
Take `O=c1ssc(Cl)c1Cl`: the Potency is 43.6 µM (active).
Same read-out and setting: the entry for `C[C@@H](Oc1ccc(Cl)cc1Cl)C(=O)O` is “inactive”.
`COP(=O)(CCC(=O)NCO)OC`: the Potency result is “inactive”.
As to `C=COCCCl`, the Potency entry is “inactive”.
Regarding `CNC(C)Cc1ccc2c(c1)OCO2` (centres undefined), the Potency entry is “inactive”.
With `CCS(=O)(=O)c1cccnc1S(=O)(=O)NC(=O)Nc1nc(OC)cc(OC)n1`, the Potency entry was “inactive”.
With `CCCCCCCCCCCCCCCC[N+](C)(C)C`, the Potency entry was “inactive”.
Still for that read-out and setting: the entry for `O=c1[nH]c2ccccc2n1C1CCN(CCCC(c2ccc(F)cc2)c2ccc(F)cc2)CC1` is “inactive”; for `CC(=O)Nc1ccc2c(c1)Cc1ccccc1-2` it is “inactive”.
